This is an account of results in PubChem BioAssay (NCI).

Some test systems named below: DU-145 prostate; MALME-3M melanoma; MDA-MB-231 breast; RXF 393 renal; SF-268 CNS; SF-295 CNS; SF-539 CNS; UACC-257 melanoma; M14 melanoma.
Common to all, as to test: NCI-60 one-dose screen, 48 h (100 = growth as untreated, 0 = no growth, -100 = all killed)
In the next assay the test system is K-562 leukemia. The conditions noted are these: 10 µM unless noted.

“And” between values parts separate entries of the source, which are not always exact repeats. Equal values may be shown once. About 83,000 compounds went through this panel and 20% of them were active in at least one assay; those are over-represented in the sample as a whole.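 A percent growth of 40 corresponds to 60% growth inhibition; 0 means no net growth; -100 means all cells died. Active threshold: below 10.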 Values without a mark were called inactive. The source made the active and inactive calls.

Consider `CC1(C)CC(=O)NC1=O`, for which the growth with DU-145 prostate (10 µM unless noted) was 109%; in the assay with K-562 leukemia, 94.8%; in the assay with MALME-3M melanoma (10 µM unless noted), 102%; in the assay with MDA-MB-231 breast (10 µM unless noted) it was 106%; in the assay with RXF 393 renal (10 µM unless noted), 97.7%; in the assay on SF-268 CNS (10 µM unless noted), 100%. Also, the growth was 108% in the assay with SF-295 CNS (10 µM unless noted), 93.5% with SF-539 CNS (10 µM unless noted), 101% in the assay on UACC-257 melanoma (10 µM unless noted) and 95% in the assay with M14 melanoma (10 µM unless noted).

For `O=[N+]([O-])c1ccc(NC(c2ccccc2)c2ccc3cccnc3c2O)cc1` (centres undefined), the growth in the assay with DU-145 prostate (10 µM unless noted) was 22.5%; in the assay with K-562 leukemia it was 13%; in the assay with MALME-3M melanoma (10 µM unless noted), 17.2%; in the assay on MDA-MB-231 breast (10 µM unless noted) it was 44.1%; in the assay with RXF 393 renal (10 µM unless noted) it was 43.9%; in the assay with SF-268 CNS (10 µM unless noted), 12.9%. Moreover, the growth was 14.5% in the assay with SF-295 CNS (10 µM unless noted), 14% in the assay on SF-539 CNS (10 µM unless noted), -4.88% (active) in the assay on UACC-257 melanoma (10 µM unless noted) and 8.95% (active) in the assay with M14 melanoma (10 µM unless noted).

With `S=c1nc[nH]c2nc[nH]c12`, the growth was 44.3% in the assay with DU-145 prostate (10 µM); 25.3% in the assay on DU-145 prostate (50 µM); 11.9% [50 µM] with K-562 leukemia; 50.1% in the assay with MALME-3M melanoma (10 µM); 17.4% with MALME-3M melanoma (50 µM); 42.9% in the assay with MDA-MB-231 breast (10 µM). The growth in the assay on MDA-MB-231 breast (50 µM) is 40.2%; with RXF 393 renal (10 µM) it was 62.8%; in the assay with RXF 393 renal (50 µM), 59.7%; in the assay on SF-268 CNS (10 µM), 39.2%; in the assay with SF-268 CNS (50 µM) it was 24.7%; in the assay with SF-295 CNS (10 µM) it was 11.4%. The growth was 18.1% with SF-295 CNS (50 µM); 31.2% with SF-539 CNS (10 µM); 14.4% in the assay with SF-539 CNS (50 µM); 44.2% with UACC-257 melanoma (10 µM); 29.7% in the assay with UACC-257 melanoma (50 µM); 14.1% with M14 melanoma (10 µM). Moreover, in the assay on M14 melanoma (50 µM), the growth was 15.6%.

Turning to `COc1ccc2oc3cc(NCCN(C)C)ccc3c(=O)c2c1`, the growth in the assay on DU-145 prostate (10 µM unless noted) was 108% and 76.6%; in the assay with K-562 leukemia, 66.7% and 43.2%; in the assay on MALME-3M melanoma (10 µM unless noted), 94.8% and 81.7%; in the assay on MDA-MB-231 breast (10 µM unless noted) it was 83.5% and 73.6%; in the assay with RXF 393 renal (10 µM unless noted) it was 107% and 92.5%; in the assay on SF-268 CNS (10 µM unless noted), 104% and 82.7%. Moreover, the growth is 54.7% and 72.1% in the assay on SF-295 CNS (10 µM unless noted); 80.7% and 84.2% with SF-539 CNS (10 µM unless noted); 86.9% with UACC-257 melanoma (10 µM unless noted); 96.5% and 76.7% in the assay with M14 melanoma (10 µM unless noted).

`CCOCCC(=O)O`: the growth in the assay with DU-145 prostate (10 µM unless noted) is 121%; with K-562 leukemia, 108%; in the assay on MALME-3M melanoma (10 µM unless noted) it was 116%; in the assay with MDA-MB-231 breast (10 µM unless noted), 105%; in the assay with RXF 393 renal (10 µM unless noted), 108%; with SF-268 CNS (10 µM unless noted) it was 112%. Besides, the growth in the assay with SF-295 CNS (10 µM unless noted) was 102%; in the assay with SF-539 CNS (10 µM unless noted) it was 102%; in the assay with UACC-257 melanoma (10 µM unless noted), 114%; in the assay on M14 melanoma (10 µM unless noted) it was 102%.

Consider `CCOP(C)(=O)/C(Cc1ccc(OC)c(OC)c1)=N\O` (centres undefined), for which the growth in the assay with DU-145 prostate (10 µM unless noted) is 116%; in the assay with K-562 leukemia it was 101%; with MALME-3M melanoma (10 µM unless noted), 98.5%; in the assay with MDA-MB-231 breast (10 µM unless noted), 109%; with RXF 393 renal (10 µM unless noted) it was 113%; in the assay on SF-268 CNS (10 µM unless noted), 102%. Further, the growth with SF-295 CNS (10 µM unless noted) was 100%; in the assay on SF-539 CNS (10 µM unless noted) it was 100%; in the assay with UACC-257 melanoma (10 µM unless noted), 113%; in the assay on M14 melanoma (10 µM unless noted) it was 108%.

`CCOC(=O)c1ccc(C(=N)N)cc1`: the growth in the assay with DU-145 prostate (10 µM unless noted) is 106%; in the assay on K-562 leukemia, 101%; in the assay on MALME-3M melanoma (10 µM unless noted) it was 108%; in the assay on MDA-MB-231 breast (10 µM unless noted), 120%; with RXF 393 renal (10 µM unless noted), 95.4%; with SF-268 CNS (10 µM unless noted), 104%. For the same molecule, the growth in the assay with SF-295 CNS (10 µM unless noted) is 101%; in the assay with SF-539 CNS (10 µM unless noted) it was 105%; in the assay with UACC-257 melanoma (10 µM unless noted), 96.8%; in the assay with M14 melanoma (10 µM unless noted), 108%.

`O=C(NC(=O)c1ccc(F)c(Cl)c1)NC1CC1`: the growth is 106% and 98.7% in the assay on DU-145 prostate (10 µM unless noted); 78.4% and 95.9% in the assay on K-562 leukemia; 107% and 98.9% with MALME-3M melanoma (10 µM unless noted); 117% with MDA-MB-231 breast (10 µM unless noted); 113% with RXF 393 renal (10 µM unless noted); 103% in the assay on SF-268 CNS (10 µM unless noted). Also, the growth is 104% and 99.5% with SF-295 CNS (10 µM unless noted); 110% and 98.4% in the assay on SF-539 CNS (10 µM unless noted); 97.3% and 103% with UACC-257 melanoma (10 µM unless noted); 94.7% and 109% in the assay on M14 melanoma (10 µM unless noted).

As for `CCC/C(=N/NC(N)=O)c1ccco1`, the growth is 109% with DU-145 prostate (10 µM unless noted); 104% with K-562 leukemia; 83.8% in the assay on MALME-3M melanoma (10 µM unless noted); 100% with MDA-MB-231 breast (10 µM unless noted); 105% in the assay on RXF 393 renal (10 µM unless noted); 102% in the assay on SF-268 CNS (10 µM unless noted). Also, the growth is 98.4% in the assay with SF-295 CNS (10 µM unless noted), 93% in the assay with SF-539 CNS (10 µM unless noted), 98.6% in the assay on UACC-257 melanoma (10 µM unless noted) and 97.6% in the assay with M14 melanoma (10 µM unless noted).

Consider `O=c1[nH]c(=O)n(C2OC(CO)C(O)C2O)cc1I` (centres undefined), for which the growth was 117% and 112% in the assay on DU-145 prostate (10 µM unless noted); 95.1% and 128% in the assay on K-562 leukemia; 100% and 107% in the assay with MALME-3M melanoma (10 µM unless noted); 109% and 111% in the assay on MDA-MB-231 breast (10 µM unless noted); 114% and 123% with RXF 393 renal (10 µM unless noted); 102% and 112% with SF-268 CNS (10 µM unless noted). For the same molecule, the growth in the assay with SF-295 CNS (10 µM unless noted) was 125% and 102%; with SF-539 CNS (10 µM unless noted) it was 105% and 102%; in the assay on UACC-257 melanoma (10 µM unless noted), 97.3% and 101%; in the assay with M14 melanoma (10 µM unless noted), 104% and 90.5%.

As to `O=COCCCc1ccccc1`, the growth is 112% with DU-145 prostate (10 µM unless noted); 104% in the assay on K-562 leukemia; 106% with MALME-3M melanoma (10 µM unless noted); 100% in the assay with MDA-MB-231 breast (10 µM unless noted); 108% in the assay with RXF 393 renal (10 µM unless noted); 103% with SF-268 CNS (10 µM unless noted). Also, the growth with SF-295 CNS (10 µM unless noted) was 106%; in the assay with SF-539 CNS (10 µM unless noted), 102%; in the assay on UACC-257 melanoma (10 µM unless noted), 86.5%; with M14 melanoma (10 µM unless noted), 105%.
